# High-throughput results: PubChem BioAssay, National Center for Advancing Translational Sciences (NCATS)
# Compounds with a hit are over-represented: about 12% of the library has one in this group of screens.
# HCV inh: qHTS Assay for Inhibitors of Hepatitis C Virus (HCV) | Huh7.5.1 HCVcc-Cre infection, luciferase reporter, 44 h | AID 651820, 2012 | hit rate 3.4% among 340,000 | Potency, µM (highest dose often 41.8 µM), without a hit: at the top dose activity change, negative = inhibition, most hits filed as inhibitors; note: % is set by controls: 0 for no effect and ±100 for the full control effect
#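 Reporter virus HCVcc-Cre (~0.5 moi) infects cells exposed to compound; seeding density 1,000 cells/well with 4 h settling beforehand. Luminescence, 15 sec read, taken 44 h post-infection following a 15 min RT substrate incubation.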
# SARS PLP yeast: qHTS of Yeast-based Assay for SARS-CoV PLP; S. cerevisiae expressing SARS-CoV PLpro, growth rescue; Potency, µM (titrated, usually from 32.9 µM), for inactives: at the top dose activity, positive = growth rescue, hits mostly activators; hit rate 0.19% among 330,000; calls by dose curve; note: 0% is about no effect; nearly all actives have a fitted effect of over 55% in size
# AMA1-RON2 inh: qHTS for Inhibitors of AMA1-RON; Towards Development of Antimalarial Drug Lead: Primary Screen; Plasmodium falciparum AMA1 (3D7) - RON2 peptide interaction; AlphaScreen AMA1-biotinylated RON2 peptide binding; Potency, µM (series often up to 58.2 µM), for inactives: at the top dose activity change, negative = inhibition, hits mostly inhibitors; hit rate 0.2% among 360,000; AID 720542, 2013;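 note: 0% = vehicle wells and -100% = peptide control; nearly all actives have a fitted effect of over 45% in size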
#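 AMA1 (3D7) with his tag at 25 nM final met compounds first, then biotinylated RON2 peptide at 25 nM; detection used donor plus acceptor beads, 10 µg/mL apiece, read by AlphaScreen after 30 min at room temperature.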
# Pf growth 48h: Primary qHTS for delayed death inhibitors of the malarial parasite plastid, 48 hour incubation; hit rate 5.9% among 310,000; Potency, µM (titrated, usually from 28.7 µM), for the others: at the highest dose activity change, negative = inhibition, most hits filed as inhibitors; AID 504832, 2011; P. falciparum luciferase growth in erythrocytes, 48 h; note: % is set by controls: 0 for no effect and ±100 for the full control effect
#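 Luciferase-expressing parasites in RBCs, 2% Hct / 0.1% parasitemia final; RPMI 1640 + 0.5% Albumax; 37 C, 5% CO2, one generation; luminescence read-out, lower signal = inhibition.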
# Pf growth 96h: Primary qHTS for delayed death inhibitors of the malarial parasite plastid, 96 hour incubation. P. falciparum luciferase reporter growth, 96 h. hit rate 6.9% among 320,000. Potency, µM (titrated, usually from 28.7 µM), for the others: at the highest dose activity change, negative = inhibition, hits mostly inhibitors; note: % is set by controls: 0 for no effect and ±100 for the full control effect
#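 Parasite growth measured via integrated firefly luciferase reporter in P. falciparum. Infected erythrocytes at 2% hematocrit, 0.05% parasitemia final were treated 96 hours at 37 C under 5% CO2, and luminescence was read.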
# NS1 inh: qHTS Assay for Inhibitors of Influenza NS1 Protein Function; Potency, µM (highest dose often 46.1 µM), without a hit: top-dose activity, positive = more growth; hit rate 0.4% among 270,000; AID 2326, 2010; calls by dose curve; note: actives are rising curves; nearly all actives have a fitted effect of over 50% in size
#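 Growth recovery, yeast-based: influenza A NS1 expressed in S. cerevisiae causes slow growth, and suppressors are detected by OD600. The parent strain without NS1 is used as positive control.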
# Starred values were filed as active, the others as inactive; i = inactive; ? = inconclusive; . = not tested or not shown; [ ] = dose if it differs, or a comment. Unless noted, calls come from the whole dose curve; as a rule, active = well fitted curve in the direction sought with a large enough effect; inconclusive = small, poorly fitted or top-dose-only effect, or another doubt; inactive = no such curve, though single readings can be large; an effect the other way counts as inactive or inconclusive. Potency is the fitted concentration of half-maximal effect.
SMILES,HCV inh,SARS PLP yeast,AMA1-RON2 inh,Pf growth 48h,Pf growth 96h,NS1 inh
Nc1ccn([C@@H]2O[C@H](C(=O)N[C@H]3c4ccccc4C[C@H]3O)[C@@H](O)[C@H]2O)c(=O)n1,.,.,2%,.,.,.
CCOC(=O)CSc1nc2ccccc2c(=O)n1Cc1ccco1,13µM*,-1%,-9%,-2%,1%,-18%
Fc1cccc(F)c1-n1c(CN2CCCC2)csc1=S,?,2%,-22%,?,5.9µM*,.
CC(C)Sc1nc2c(c(=O)[nH]c(=O)n2C)n1Cc1ccc(Cl)cc1,?,10%,0%,?,13µM*,3%
CC(=O)N1c2ccc(S(=O)(=O)N3c4ccccc4CC3C)cc2CC1C (stereo unspecified),-25%,1%,-10%,?,25%,-2%
COC(=O)[C@@]1(Cc2ccc(OC)cc2)[C@H]2c3cc(C(=O)N4CCCC4)n(CCSCCO)c3C[C@H]2CN1C(=O)c1ccccc1,-12%,1%,-6%,1µM*,1.7µM*,-25%
CCOC(=O)c1ccc(-c2ccc3oc(-c4ccsc4)cc(=O)c3c2)cc1F,-17%,-2%,-2%,.,.,.
O=C(Cc1cccc2ccccc12)Nc1ccc(-c2cc3ccccc3oc2=O)cc1,?,6%,-26%,12µM*,?,17%
CCOc1cc(-c2sc(Nc3ccccc3)n[n+]2C)ccc1OC,-13%,6%,-1%,?,4%,-25%
NC1=NC(c2ccc(Cl)cc2)N(c2ccc(S(N)(=O)=O)cc2)C(N)=N1 (stereo unspecified),-3%,3%,4%,?,9.3µM*,-1%
COc1ccc(S(=O)(=O)N2CCc3ccccc32)cc1C(=O)Nc1cccnc1,-13%,0%,24%,?,2.9µM*,1%
COc1cccc(C(=O)N2CCN(C(=O)COc3ccc4ccccc4c3)CC2)c1,?,1%,8%,-1%,-5%,0%
Cc1ccnc(NC(=O)CCC(=O)N(CC(=O)NC(C)(C)C)c2ccc3c(c2)OCO3)c1,-2%,-1%,-8%,-8%,?,-5%
O=C(NC1CCSC1=O)C1CCCCC1 (stereo unspecified),-4%,0%,-4%,25%,11%,0%
COC(=O)c1ccc(C23CC4(C2)[C@H](CN(Cc2cccnc2)[C@@H]4c2ccccc2)C3c2ccc(C(F)(F)F)cc2)cc1 (stereo partly specified),-20%,-5%,1%,2.9µM*,3.3µM*,18%
CCOc1ccc(CC(=O)NCC2(N3CCCCC3)CCCCC2)cc1,-8%,-3%,3%,-9%,-10%,-6%
COCc1c(C(=O)NCc2ccccc2CN2CCCC2)oc2ccccc12,-24%,10%,0%,?,9.3µM*,.
C=CCc1cc(/C=N/NC(=O)CSc2nnc(CCCc3ccc(OC)cc3)o2)cc(OC)c1O,?,11%,14%,.,0.059µM*,0%
COc1cc(C(=O)OCC(=O)NC2CC2)ccc1OCCC(C)C,11%,-1%,5%,?,?,.
O=C1C(Cc2ccccc2)Nc2ncnc(N3CCN(c4ccccc4)CC3)c2N1Cc1ccc(Cl)cc1 (stereo unspecified),?,3%,-15%,3.7µM*,9.3µM*,.
O=C(CSc1nnc(-c2ccccc2)n1Cc1ccco1)Nc1ccc(S(=O)(=O)N2CCCC2)cc1,14µM*,1%,-12%,?,?,22%
O=C(c1ccc2ncsc2c1)N1CCN(c2nc3ccccc3s2)CC1,5.6µM*,-5%,20%,-15%,0%,8%
CC(NC(=O)C1CCCN1C(=O)OCc1ccccc1)c1ccccc1 (stereo unspecified),12%,-1%,-4%,-1%,?,.
Cc1c(C(=O)O)oc2c(F)cccc12,-16%,4%,1%,16%,i,.
OC[C@@H]1CN(Cc2ccc3c(c2)OCO3)C[C@H](n2cnc3c(NCc4ccc(F)cc4)ncnc32)O1,.,.,2%,.,.,.
SMILES,HCV inh,SARS PLP yeast,AMA1-RON2 inh,Pf growth 48h,Pf growth 96h,NS1 inh
COc1ccc(NS(=O)(=O)c2cccc(C(=O)NCc3ccccc3CN3CCOCC3)c2)cc1,?,.,0%,.,.,.
O=C(N/N=C/c1ccc(F)cc1)c1sccc1OCc1ccc(F)cc1,?,?,5%,-28%,?,1%
COc1ccc(C2CC(c3ccccc3OC(C)=O)=NN2C(=O)/C=C/c2ccccc2)cc1OC (stereo unspecified),-26%,11%,-15%,2.6µM*,?,?
CC(C)Oc1ccc2ccccc2c1CNC[C@H]1O[C@@H](n2cnc(C(N)=O)n2)[C@H](O)[C@@H]1O,5µM*,.,14%,.,.,.
COc1ccc(OC)c(CCNC(=O)Cn2nc(C)c3c(C)n(-c4ccc(C)cc4)nc3c2=O)c1,1.1µM*,-1%,-9%,-17%,?,-17%
O=S(=O)(c1ccccc1)[C@@]1(c2ccc(Br)cc2)C[C@@H]2ON=C(c3ccccc3)[C@@H]2C1,10µM*,-1%,-1%,?,?,.
O=C(NC(Cc1ccccc1)c1ccc2c(c1)OCCCO2)c1ccc(F)cc1 (stereo unspecified),?,10%,6%,.,9.3µM*,18%
CCN(CC)c1ccc(NC(=O)c2ccc(Br)o2)cc1,-23%,0%,?,-13%,10µM*,-21%
O/N=C/c1cc(Cl)ccc1OCc1ccccc1Cl,-11%,-10%,0%,8%,38%,9%
O=[N+]([O-])c1cc(S(=O)(=O)C(F)(F)F)ccc1Sc1nc2ccccc2s1,-19%,-32%,?,?,9.3µM*,-121%
CCOC(=O)c1c(NC(=O)COc2cccc3c2CCN(C)C3=O)sc2c1CCC2,-4%,-6%,-1%,?,13µM*,23%
Cc1ccccc1C(=O)Nc1cc(S(=O)(=O)N2CCCCC2)ccc1N1CCN(C)CC1,-17%,6%,16%,?,9.3µM*,-2%
O=C1C2C(c3ccccc3)(C(=O)N1c1ccc(Cl)cc1)C2(c1ccccc1)c1ccccc1 (stereo unspecified),?,-23%,-9%,4.1µM*,?,9%
CCOC(=O)N1CCN(C(=O)c2ccc3c(=O)n(CC4CCCO4)c(=S)[nH]c3c2)CC1 (stereo unspecified),-13%,-1%,14%,4%,?,0%
CCCCn1nc(C(=O)N2CCN(S(=O)(=O)c3ccccc3)CC2)c2ccccc2c1=O,?,0%,-5%,?,?,.
